Results reported in ChEMBL document CHEMBL3988442, “University of Dundee, Small-Polar-MMV Screening Library” (2021).

Assays:
[1] = target: T1, Aspartate--tRNA(Asp/Asn) ligase (Mycobacterium tuberculosis (strain ATCC 25618 / H37Rv)) (UniProt P9WFW3); assay: Assay for Asp RNA synthetase-1 from Mycobacterium tuberculosis; assay type: functional; parameters: scale not given: direction of the effect not stated beside the values; conditions: 30 µM; further: in the data most compounds retested in dose-response had high values
T1 sequence (whole entry): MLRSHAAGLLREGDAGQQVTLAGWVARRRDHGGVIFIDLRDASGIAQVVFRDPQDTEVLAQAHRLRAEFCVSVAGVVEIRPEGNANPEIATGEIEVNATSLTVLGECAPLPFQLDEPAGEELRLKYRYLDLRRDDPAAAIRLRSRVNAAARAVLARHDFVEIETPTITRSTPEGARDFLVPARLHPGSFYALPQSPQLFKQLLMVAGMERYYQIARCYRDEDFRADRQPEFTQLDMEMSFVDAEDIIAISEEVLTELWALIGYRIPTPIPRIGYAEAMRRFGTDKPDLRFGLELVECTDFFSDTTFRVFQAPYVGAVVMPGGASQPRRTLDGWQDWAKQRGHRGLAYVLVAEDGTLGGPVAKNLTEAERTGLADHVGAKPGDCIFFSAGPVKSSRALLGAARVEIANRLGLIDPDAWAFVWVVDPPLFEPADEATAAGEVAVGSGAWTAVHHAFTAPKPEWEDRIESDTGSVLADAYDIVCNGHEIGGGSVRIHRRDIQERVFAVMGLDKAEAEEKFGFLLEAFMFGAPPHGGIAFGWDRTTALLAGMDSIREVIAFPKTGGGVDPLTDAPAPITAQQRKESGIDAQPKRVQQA

[2] = target: Shiga toxin 2 (Escherichia coli O157:H7) (UniProt P09385+P09386); assay: E. coli 0.157:H7 Shiga Toxin SOP - stx2 screening assay; assay type: functional; parameters: scale not given: direction of the effect not stated beside the values; conditions: 30 µM

Structure (SMILES)	Percent Effect [1] [%]	Percent Effect [2] [%]
c1cnnc(NCC2CN(CCN3CCCCC3)CCO2)c1 (centres undefined)	-4.13	-5.19
Cc1ccc(-c2ncc(C(=O)NCCNC(=O)C(C)C)s2)c(C)c1	2.19	11.7
O=C(CCN1CCCN(c2nccs2)CC1)Nc1ccccc1	-1.81	-52.2
CC(=O)N1CCN(C(=O)CCOc2ccc(C(C)C)cc2)CC1	-2.21	38.9
O=C(CCCc1ccc(F)cc1)N1C[C@@H](CN2CCOCC2)[C@@H](CO)C1	5.03	-6.96
c1cnnc(N2CCCC2CNc2nc3ccccc3o2)c1 (centres undefined)	-3.6	-10.1
CNC(=O)c1cccc(NC(=O)Cn2nc(-c3cccs3)oc2=O)c1	-8.92	-55.6
Cc1cc(CN2CC[C@H]3C(=O)N(c4ccccc4)CCO[C@H]3C2)no1	-4.96	-8.26
COc1cccc(N2CCN(C(=O)C(O)c3cccc(Cl)c3)CC2=O)c1 (centres undefined)	0.569	-24.2
Fc1ccc(-c2nnc(CN3CCn4c(nnc4C4CC4)C3)o2)cc1	3.19	-26.1
CC(O)CN1CCC(CNCc2c[nH]nc2C(C)(C)C)CC1 (centres undefined)	0.384	14.9
Cc1nc(CN2CCO[C@@H]3CN(C(=O)NC(C)C)CC[C@@H]3C2)cs1	3.49	-4.73
CCS(=O)(=O)N1CCC2(CC1)CC(Oc1ccccn1)CO2 (centres undefined)	-0.51	0.988
O=C(c1cccc(Cn2ccnc2)c1)N1CCCC(n2ccnc2)C1 (centres undefined)	-0.874	-7.22
O=C(NCc1cc[nH]n1)NCC(c1ccco1)N1CCCC1 (centres undefined)	0.607	4.49
c1ccc(CCN2CCN(c3ccc4nncn4n3)CC2)nc1	1.58	-28.9
CCc1nccn1C1CCCN(C(=O)c2ccc3[nH]c(=O)[nH]c3c2)C1 (centres undefined)	-9.98	-46.4
CN(Cc1cccc(F)c1)C(=O)CN1CCCCC1Cn1cncn1 (centres undefined)	5.47	-9.64
CN1CC(=O)N(c2ccsc2)CC12CCN(C(=O)c1ccccc1)C2 (centres undefined)	2.85	-3.66

Structure (SMILES)	Percent Effect [1] [%]	Percent Effect [2] [%]
Cc1cccc(NC(=O)NCCCn2nc3ccccn3c2=O)c1C	3.46	19.3
CCn1cc2c(n1)CN(C(=O)c1ccncc1)CC2COCC1CC1 (centres undefined)	3.06	-17.4
CCCNC(=O)CSc1nnc2[nH]c(=O)cc(CC)n12	-6.58	-11.3
O=C(NCCNc1cnccn1)C1CCN(C(=O)N2CCCC2)CC1	6.24	-37.5
CCn1ncc(NC(=O)c2cc(C3CC3)nc3c2c(C)nn3C)c1C	-1.99	-23
CN(CCNC(=O)Nc1ccncc1)C1CCCCC1	1.25	-5.92
CC(C)NS(=O)(=O)c1cc(C(=O)O)cc(-c2ccc(CN(C)C)cc2)c1	-3.46	-20.1
CC(C)(C)n1cc(C(=O)N2CCN(Cc3ccccc3F)CC2)cn1	-1.61	20.1
CSCC(=O)N1C[C@H]2CC[C@@H]1CN(Cc1ccccc1)C2	4.28	-4.7
COCC(O)CN(C)C(=O)NC1CCN(Cc2ccccn2)CC1 (centres undefined)	-3.52	-36.8
CCOC(=O)NC(CNC(=O)CCc1ccccn1)CC(C)C (centres undefined)	1.17	0.307
COCCN1C(=O)CC(N2CCN(c3ccc(F)cc3)CC2)C1=O (centres undefined)	1.23	-24.6
Cc1ccc(CNC(=O)N2CCCCC2CCNS(C)(=O)=O)cc1 (centres undefined)	1.04	6.21
Cc1ccc([C@@H]2CN(S(=O)(=O)N(C)C)C[C@H]2N(C)C)cc1	2.81	5.3
COc1ccccc1OCC(=O)NS(=O)(=O)c1ccc(C)s1	-0.394	3.1
Cc1cc(C)cc(OCCC(=O)N2CCCC(n3cncn3)C2)c1 (centres undefined)	-4.66	5.55
Cc1noc(C)c1CN1CC2(CCN(C(=O)c3c[nH]cn3)C2)CC1=O (centres undefined)	0.582	-14.1
CCS(=O)(=O)N1CCC(c2nnc(Cn3cccn3)n2C2CC2)CC1	-3.09	-6.14
c1cnnc(N2CCCC2CNCc2ccsc2)c1 (centres undefined)	-3.81	-8.21

Structure (SMILES)	Percent Effect [1] [%]	Percent Effect [2] [%]
CSCC(CCO)NC(=O)Nc1cc(Br)ccc1C (centres undefined)	3.02	-10.3
N#Cc1ccc(CNCC(C(=O)N2CCOCC2)c2ccccc2)cc1 (centres undefined)	24.2	-26
O=C(NCCC1=CCCCC1)NCc1nnc2n1CCC2	2.5	24.3
CN(Cc1cnn(C)c1)C(=O)Cn1c(CS(C)(=O)=O)nc2ccccc21	-0.869	1.77
COc1ccc(S(=O)(=O)NCc2cccnc2N(C)C)cc1F	-1.03	-9.13
Cc1nc(C)n(CC2CCCN2CCc2cccs2)n1 (centres undefined)	-0.678	-28.6
O=C(c1cnc(C2CC2)s1)N1CCCC(n2cccn2)C1 (centres undefined)	-2.52	24.9
CS(=O)(=O)N1CCC(C(=O)NC(Cc2ccsc2)c2ccccn2)CC1 (centres undefined)	-1.32	14.7
CCc1nc(CN(C)CC2CCN(CCO)CC2)no1	-1.64	-1.86
Cc1ncsc1C(=O)NCCOc1ncc(Cl)cc1Cl	3.06	-33.3
O=C(COc1cccc2c1CCC2=O)NCCOc1ccccc1	12.7	-35
CCc1nc(CN2CCN(C(=O)COCc3ccccc3)CC2)no1	-1.88	2.35
CCOC(=O)C1CCN(Cc2csc(C(C)(C)C)n2)CC1	-9.34	-1.05
O=S(=O)(c1ccccc1)N1CCCN(CCCn2ccnc2)CC1	-2.67	-12.6
NC(=O)N1CCC2(CC1)CN(Cc1cccnc1)C(=O)CO2	0.66	-1.38
O=C(NCc1cc[nH]n1)NCC(c1ccc(F)cc1)N1CCOCC1 (centres undefined)	-0.433	-14.2
CC(C)OCCN1CCN(C(=O)c2cccc(CC#N)c2)CC1	2.85	-12.3
Cc1cnc(C(=O)N2CCc3ncnc(C)c3CC2)cn1	0.251	-27.4
Cc1cc(OCC(=O)NS(=O)(=O)c2c(C)noc2C)ccc1Cl	-2.01	13.3
